# From the supplement of paper PMC10077471
# Over roughly 1,900 compounds, “excess over highest single agent (ExcessHSA) synergy score, 6x6 matrix” has its median near -83; the lowest 2% begin near -370. Shown is part of a subset that was picked to be rich in the lowest values.
# Test system: NCI-H446
# Experiment: excess over highest single agent (ExcessHSA) synergy score, 6x6 matrix; higher = less synergy (more negative = stronger synergy)
# Conditions: 72 h; CellTiter-Glo viability
row,SMILES,excess over highest single agent
1,c1ccc2c(Cc3c[nH]c4ccccc34)c[nH]c2c1 + Cc1sc2c(c1C)C(c1ccc(Cl)cc1)=N[C@@H](CC(=O)OC(C)(C)C)c1nnc(C)n1-2 [NCGC00250412-19],-83.3
2,CCOC(=O)/C=C/[C@H](C[C@@H]1CCNC1=O)NC(=O)[C@@H](CC(=O)[C@@H](NC(=O)c1cc(C)on1)C(C)C)Cc1ccc(F)cc1 + Cc1sc2c(c1C)C(c1ccc(Cl)cc1)=N[C@@H](CC(=O)OC(C)(C)C)c1nnc(C)n1-2 [NCGC00250412-19],-127
3,C[C@H](NCc1ccc2c(c1)nc(NC(=O)c1ccc(-c3cn[nH]c3)s1)n2CCc1ccccc1)C(C)(C)C + Cc1sc2c(c1C)C(c1ccc(Cl)cc1)=N[C@@H](CC(=O)OC(C)(C)C)c1nnc(C)n1-2 [NCGC00250412-19],-305
4,Cn1c(=O)c2c(ncn2CC(O)CO)n(C)c1=O (centres undefined) + Cc1sc2c(c1C)C(c1ccc(Cl)cc1)=N[C@@H](CC(=O)OC(C)(C)C)c1nnc(C)n1-2 [NCGC00250412-19],-73.2
5,CCCS(=O)(=O)Nc1ccc(F)c(C(=O)c2c[nH]c3ncc(-c4ccc(Cl)cc4)cc23)c1F + Cc1sc2c(c1C)C(c1ccc(Cl)cc1)=N[C@@H](CC(=O)OC(C)(C)C)c1nnc(C)n1-2 [NCGC00250412-19],-108
6,COc1ccc(-c2nc(N3CCOCC3)c3sc(CN(C)c4ncc(C(=O)NO)cn4)cc3n2)cn1 + Cc1sc2c(c1C)C(c1ccc(Cl)cc1)=N[C@@H](CC(=O)OC(C)(C)C)c1nnc(C)n1-2 [NCGC00250412-19],-105
7,CCCS(=O)(=O)Nc1ccc(F)c(C(=O)c2c[nH]c3ncc(Cl)cc23)c1F + Cc1sc2c(c1C)C(c1ccc(Cl)cc1)=N[C@@H](CC(=O)OC(C)(C)C)c1nnc(C)n1-2 [NCGC00250412-19],-97.1
8,Cn1c(=O)c(F)c(Nc2ccc(I)cc2F)c2c(=O)n(C[C@@H](O)CO)cnc21 + Cc1sc2c(c1C)C(c1ccc(Cl)cc1)=N[C@@H](CC(=O)OC(C)(C)C)c1nnc(C)n1-2 [NCGC00250412-19],-396
9,CN(C)C[C@@H]1CCn2cc(c3ccccc32)C2=C(C(=O)NC2=O)c2cn(c3ccccc23)CCO1 + Cc1sc2c(c1C)C(c1ccc(Cl)cc1)=N[C@@H](CC(=O)OC(C)(C)C)c1nnc(C)n1-2 [NCGC00250412-19],-125
10,O=C(C=Cc1ccc(C=CC(=O)Nc2ccc(C3=NCCN3)cc2)cc1)Nc1ccc(C2=NCCN2)cc1 + Cc1sc2c(c1C)C(c1ccc(Cl)cc1)=N[C@@H](CC(=O)OC(C)(C)C)c1nnc(C)n1-2 [NCGC00250412-19],-46.7
11,COc1cc(NCc2ccc3nc(N)nc(N)c3c2C)cc(OC)c1OC + Cc1sc2c(c1C)C(c1ccc(Cl)cc1)=N[C@@H](CC(=O)OC(C)(C)C)c1nnc(C)n1-2 [NCGC00250412-19],-213
12,O=C(NOC[C@H](O)CO)c1ccc(F)c(F)c1Nc1ccc(I)cc1F + Cc1sc2c(c1C)C(c1ccc(Cl)cc1)=N[C@@H](CC(=O)OC(C)(C)C)c1nnc(C)n1-2 [NCGC00250412-19],-276
13,Oc1ccc(C2=Cc3ccc(O)cc3OC2)cc1 + Cc1sc2c(c1C)C(c1ccc(Cl)cc1)=N[C@@H](CC(=O)OC(C)(C)C)c1nnc(C)n1-2 [NCGC00250412-19],-209
14,O=C(C[C@@H]1C/C=C/CCC(=O)O[C@H](c2ccccc2)CNC1=O)NCc1ccc(Cl)cc1 + Cc1sc2c(c1C)C(c1ccc(Cl)cc1)=N[C@@H](CC(=O)OC(C)(C)C)c1nnc(C)n1-2 [NCGC00250412-19],-98.1
15,CC(C)C(=O)Nc1ncc(-c2cc(C(F)F)nn2-c2c(Cl)cccc2Cl)s1 + Cc1sc2c(c1C)C(c1ccc(Cl)cc1)=N[C@@H](CC(=O)OC(C)(C)C)c1nnc(C)n1-2 [NCGC00250412-19],-105
16,CC(C)(O)Cn1c(NC(=O)c2ccc(-c3cn[nH]c3)s2)nc2cc(CN3CCOCC3)ccc21 + Cc1sc2c(c1C)C(c1ccc(Cl)cc1)=N[C@@H](CC(=O)OC(C)(C)C)c1nnc(C)n1-2 [NCGC00250412-19],-423
17,C=C1C(=O)[C@]23[C@H](O)[C@H]1CC[C@H]2[C@@]12CO[C@]3(O)[C@@H](O)[C@@H]1C(C)(C)CC[C@@H]2O + Cc1sc2c(c1C)C(c1ccc(Cl)cc1)=N[C@@H](CC(=O)OC(C)(C)C)c1nnc(C)n1-2 [NCGC00250412-19],-378
18,CC(O)(C#Cc1ccc2c(c1)N(c1nc(N)ncc1Cl)CC2)c1nccs1 (centres undefined) + Cc1sc2c(c1C)C(c1ccc(Cl)cc1)=N[C@@H](CC(=O)OC(C)(C)C)c1nnc(C)n1-2 [NCGC00250412-19],54
19,CNc1nc(Nc2ccc(C(=O)N3CCOCC3)cc2OC)ncc1Cl + Cc1sc2c(c1C)C(c1ccc(Cl)cc1)=N[C@@H](CC(=O)OC(C)(C)C)c1nnc(C)n1-2 [NCGC00250412-19],436
20,Cc1ccc(S(=O)(=O)Nc2cc(Cl)ccc2C(=O)Nc2nc(-c3ccccc3)cs2)cc1 + Cc1sc2c(c1C)C(c1ccc(Cl)cc1)=N[C@@H](CC(=O)OC(C)(C)C)c1nnc(C)n1-2 [NCGC00250412-19],214
21,CCCCOc1c(C(=O)c2c(F)cc(C)cc2F)c[nH]c2nncc1-2 + Cc1sc2c(c1C)C(c1ccc(Cl)cc1)=N[C@@H](CC(=O)OC(C)(C)C)c1nnc(C)n1-2 [NCGC00250412-19],-375
22,O=C1[C@H](Cc2ccc(O)cc2)N2C(=O)CCN(C(=O)NCc3ccccc3)[C@H]2CN1Cc1cccc2ccccc12 + Cc1sc2c(c1C)C(c1ccc(Cl)cc1)=N[C@@H](CC(=O)OC(C)(C)C)c1nnc(C)n1-2 [NCGC00250412-19],-294
23,CC(NCc1ccc2c(c1)nc(NC(=O)c1ccc(-c3cn[nH]c3)s1)n2CC(C)(C)O)C(C)(C)C (centres undefined) + Cc1sc2c(c1C)C(c1ccc(Cl)cc1)=N[C@@H](CC(=O)OC(C)(C)C)c1nnc(C)n1-2 [NCGC00250412-19],-312
24,CCNC(=O)c1cc2c(-c3cc(OCCN4CCCC4)c(Cl)cc3Cl)nc(N)nc2s1 + Cc1sc2c(c1C)C(c1ccc(Cl)cc1)=N[C@@H](CC(=O)OC(C)(C)C)c1nnc(C)n1-2 [NCGC00250412-19],-89.1
